{"source": "PubChem BioAssay AID504332", "about": "(National Center for Advancing Translational Sciences (NCATS), 2011)", "note": "The whole screen tested about 350,000 compounds, of which about 31,000 (8.9%) were called active. Roughly 15% stayed inconclusive and do not appear here. The entries come from a sample that favours actives as a whole. A call without a number means that no potency is given here. Values without a mark were called inactive. The call rests on the fitted dose curve; in most records, active means well fitted inhibition curve with a large enough effect; inconclusive means small, poorly fitted or top-dose-only effect; inactive means no such curve, though single readings can be large or run the other way. Potency means the concentration at half of the fitted maximal effect."}
{"target": "Histone-lysine N-methyltransferase EHMT2 (Homo sapiens) (UniProt Q96KQ7)", "sequence (Q96KQ7 913-1193 limits assumed)": "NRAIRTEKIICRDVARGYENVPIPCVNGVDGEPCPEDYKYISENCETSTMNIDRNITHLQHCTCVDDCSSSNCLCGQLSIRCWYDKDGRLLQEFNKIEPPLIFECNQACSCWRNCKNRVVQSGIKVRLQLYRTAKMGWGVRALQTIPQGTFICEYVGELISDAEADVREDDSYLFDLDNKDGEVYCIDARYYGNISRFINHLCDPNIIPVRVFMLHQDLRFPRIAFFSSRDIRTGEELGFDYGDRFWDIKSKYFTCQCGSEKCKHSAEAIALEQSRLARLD", "assay": "qHTS Assay for Inhibitors of Histone Lysine Methyltransferase G9a; further: nearly all actives have a fitted effect of over 75% in size", "conditions": "G9a H3K9 monomethylation, AlphaScreen, 2 h; series mostly up to 59 µM", "in_short": "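Quantitative HTS format: methyltransferase activity on a biotin-tagged H3K9 peptide is measured by AlphaScreen, using a rabbit anti-monomethyl-H3K9 antibody with streptavidin donor and anti-IgG acceptor beads. Final levels are 20 nM enzyme, 500 nM peptide, 20 uM SAM; 2 h RT.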"}
{"smiles": "CCOC(=O)/C=c1\\s/c(=C\\c2ccccc2OC)c(=O)n1CC(=O)N1CCOCC1", "Potency": "inactive"}
{"smiles": "CCN(CC)CCn1c(=S)[nH]c2ncccc2c1=O", "Potency": "15.8 µM (active)"}
{"smiles": "Cc1cc(C)c(C)c(S(=O)(=O)N2CCN(C(=O)c3ccc4c(=O)n5c(nc4c3)CCC5)CC2)c1C", "activity, negative = inhibition": "-30.4% [at 0.501 µM]"}
{"smiles": "Oc1ccccc1-c1nc(/C=C/c2ccc(F)cc2)no1", "Potency": "inactive"}
{"smiles": "O=S(=O)(NCC1CCCO1)c1ccc2ccccc2c1", "note": "(stereo unspecified)", "Potency": "inactive"}
{"smiles": "CC(C)N(Cc1nnc(-c2ccccc2Br)o1)C(=O)c1cc(Cl)nc2ccccc12", "activity, negative = inhibition": "-53.3% [at 12.7 µM]"}
{"smiles": "COC(=O)[C@]1(C)N[C@H](c2ccc(-c3ccc(Cl)c(Cl)c3)cc2)[C@@H]2C(=O)N(C)C(=O)[C@@H]21", "activity, negative = inhibition": "12.5% [at 2.33 µM]"}
{"smiles": "COCc1ccc(C(=O)N2CCc3c([nH]c4ccccc34)C2c2ccccn2)s1", "note": "(stereo unspecified)", "Potency": "31.6 µM (active)"}
{"smiles": "COc1ccc(NC(=O)CN(C)C(=O)CC2CCCCC2)cc1", "activity, negative = inhibition": "0.205% [at 102 µM]"}
{"smiles": "CC(C)(C)SCCNC(=O)c1cccc([N+](=O)[O-])c1", "Potency": "inactive"}
{"smiles": "Cc1ccc(Cl)cc1NC(=O)NC1COc2ccccc2C1", "note": "(stereo unspecified)", "Potency": "inactive"}
{"smiles": "CCOc1ccc(OCC)c(NC(=O)c2c(C)nn(-c3ccccc3)c2-n2cccc2)c1", "Potency": "inactive"}
{"smiles": "CCOC(=O)c1[nH]c2ccc(OC)cc2c1NC(=O)N1CCOCC1", "Potency": "50.1 µM (active)"}
{"smiles": "O=C1c2ccccc2C(=O)N1CCC(O)C[N+](=O)[O-]", "note": "(stereo unspecified)", "Potency": "31.6 µM (active)"}
{"smiles": "CC(=O)c1cccc(NC(=S)N2CCCC2)c1", "activity, negative = inhibition": "9.21% [at 102 µM]"}
{"smiles": "O=C(O)CN1c2cccc3cccc(c23)S1(=O)=O", "Potency": "44.7 µM (active)"}
{"smiles": "CC(C)=CCCC(C)CN1CCC(n2nccc2NC(=O)c2ccccc2)CC1", "note": "(stereo unspecified)", "Potency": "inactive"}
{"smiles": "COc1ccccc1CNC(=O)c1ccccc1NC(=O)c1nsc2ccccc12", "Potency": "inactive"}
{"smiles": "Nc1ccc(C(=O)NCc2ccccc2)cc1", "Potency": "inactive"}
{"smiles": "COc1cccc(NC(=O)Nc2ccc3c(c2)N(C)C(=O)c2ccccc2S3)c1", "Potency": "inactive"}
{"smiles": "O=C(CN1CCN(S(=O)(=O)c2ccc(F)cc2)CC1)Nc1ccccc1F", "Potency": "inactive"}
{"smiles": "COc1ccc(-n2nnnc2CNC(=O)c2ccc3ccccc3c2)cc1", "activity, negative = inhibition": "-3.4% [at 102 µM]"}
{"smiles": "CC(C)c1ccc(NC2CCCN(C(=O)c3ccncc3)C2)cc1", "note": "(stereo unspecified)", "Potency": "inactive"}
{"smiles": "Cc1ccc2c(c1)c1ncn(Cc3ccc(F)cc3)c(=O)c1n2C", "Potency": "inactive"}
{"smiles": "CCCCC(=O)OC1=CN(Cc2ccccc2)S(=O)(=O)c2ccccc21", "Potency": "inactive"}
{"smiles": "CC(C)c1ccc(NC(=O)NC2CCCCC2)cc1", "Potency": "inactive"}
